Reference: PubChem BioAssay (NCATS)
Where “and” joins values, the source holds several entries; their conditions need not be identical. Equal entries are not always repeated. Records with an inconclusive call do not appear. Calls of active or inactive are those of the source. Calls follow the shape of the dose curve; as a rule, active = well fitted curve in the direction sought with a large enough effect; inconclusive = small, poorly fitted or top-dose-only effect, or another doubt; inactive = no such curve, though single readings can be large; an effect the other way counts as inactive or inconclusive. Peptide text beside a SMILES is read from it.

Assays:
[1] = molecular target: Glutathione peroxidase 1 (Homo sapiens) (UniProt P07203); assay: Primary qHTS Assay for Inhibitors of Recombinant Selenoprotein Glutathione Peroxidase 1 (GPX1) (AID 1845191); also: nearly all actives have a fitted effect of over 65% in size
Chain of Glutathione peroxidase 1 (Homo sapiens) (P07203 whole entry, looked up): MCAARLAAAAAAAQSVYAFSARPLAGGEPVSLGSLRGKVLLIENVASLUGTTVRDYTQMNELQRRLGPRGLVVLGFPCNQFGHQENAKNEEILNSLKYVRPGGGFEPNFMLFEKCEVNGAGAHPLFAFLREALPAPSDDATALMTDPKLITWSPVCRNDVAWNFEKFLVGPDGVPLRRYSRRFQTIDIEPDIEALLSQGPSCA
In short: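 NADPH consumption tracked by fluorescence at 340/450 nm between t=0 and t=15 min, room temperature. Final mix: 10 nM GPX1, 100 nM glutathione reductase, 1 mM GSH, 0.5 mM NADPH, 0.5 mM cumene hydroperoxide, 0.01% BSA; 30 min compound–enzyme preincubation.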

[2] = molecular target: Phospholipid hydroperoxide glutathione peroxidase GPX4 (Homo sapiens) (UniProt P36969); assay: Primary qHTS Assay for Inhibitors of Recombinant Selenoprotein Glutathione Peroxidase 4 (GPX4) (AID 1845192); also: nearly all actives have a fitted effect of over 65% in size
Chain of Phospholipid hydroperoxide glutathione peroxidase GPX4 (Homo sapiens) (P36969 whole entry, looked up): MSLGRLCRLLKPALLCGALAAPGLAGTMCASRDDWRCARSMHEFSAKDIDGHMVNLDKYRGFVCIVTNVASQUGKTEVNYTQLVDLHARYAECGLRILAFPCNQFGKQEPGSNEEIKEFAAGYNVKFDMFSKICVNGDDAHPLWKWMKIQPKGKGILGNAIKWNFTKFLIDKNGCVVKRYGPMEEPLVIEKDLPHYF
In short: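 NADPH consumption followed by fluorescence at 340/450 nm, t=0 and after 15 min at room temperature. Reaction started with cumene hydroperoxide (0.5 mM final) after 30 min compound–GPX4 preincubation; final 200 nM GPX4, 100 nM GR, 1 mM GSH, 0.5 mM NADPH.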

[3] = Quantitative High-Throughput drug screen in 47 multiple myeloma cell lines against the NCATS MIPE library collection: FR4_PLB cell viability assay (AID 1918924; also: nearly all actives have a fitted effect of over 35% in size)
In short: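 Myeloma cells (500 per well) were exposed to MIPE 4.0 compounds by pin transfer and incubated 48 hours at 37C, 5% CO2. Viability was read as ATP by CellTiter-Glo luminescence, normalised to DMSO (100%) and media-only (0%) wells.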

[4] = Quantitative High-Throughput drug screen in 47 multiple myeloma cell lines against the NCATS MIPE library collection: EJM_DSMZ cell viability assay (AID 1918926; also: nearly all actives have a fitted effect of over 30% in size)
In short: (§1)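 Approved and investigational drugs from MIPE 4.0 were added by pin tool to 500 cells per well. After 48 hours at 37C, ATP-based CellTiter-Glo luminescence indicated remaining viability.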

[5] = Quantitative High-Throughput drug screen in 47 multiple myeloma cell lines against the NCATS MIPE library collection: Delta47_JCRB cell viability assay (AID 1918925; also: nearly all actives have a fitted effect of over 45% in size)
In short: as §1

[6] = Quantitative High-Throughput drug screen in 47 multiple myeloma cell lines against the NCATS MIPE library collection: AMO1_DSMZ cell viability assay (AID 1918927; also: nearly all actives have a fitted effect of over 30% in size)
In short: as §1

Measured: Potency
Potency is read from the fitted curve at half-maximal effect.

CCCCN(CCCC)CCC(O)c1cc2c(Cl)cc(Cl)cc2c2cc(C(F)(F)F)ccc12 (stereo not drawn)
active: [3] 20900 nM | [4] 264 nM
inactive: [1] | [2]

O=C(NCCO[N+](=O)[O-])c1cccnc1
inactive: [1] | [2] | [3] | [4]

COC(=O)[C@H](Cc1ccccc1)NC(=O)[C@@H](N)CC(=O)O (H-Asp-Phe-OMe)
inactive: [1] | [2] | [3] | [5] | [6]

Cc1nc2n(c(=O)c1CCN1CCC(c3noc4cc(F)ccc34)CC1)CCCC2
inactive: [1] | [2] | [3] | [4] | [6]

CN(C)c1ccc2nc3ccc(=[N+](C)C)cc-3sc2c1
active: [3] 1870 nM | [5] 6620 nM | [4] 469 nM | [6] 8330 nM
inactive: [1] | [2]

CS(=O)(=O)OCCCCOS(C)(=O)=O
inactive: [1] | [2] | [5] | [6]
active: [3] 4180 nM

CCCc1cc(=O)[nH]c(=S)[nH]1
inactive: [1] | [2] | [3] | [4] | [6]

CC1Cc2ccccc2N1NC(=O)c1ccc(Cl)c(S(N)(=O)=O)c1 (stereo not drawn)
inactive: [1] | [2] | [3] | [5] | [4]

Nc1nc(Cl)nc2c1ncn2[C@H]1C[C@H](O)[C@@H](CO)O1
inactive: [1] | [2]
active: [3] 3720 nM | [5] 235 nM | [6] 187 nM

CCC[C@@H]1C[C@@H](C(=O)N[C@@H]([C@H]2O[C@H](SC)[C@H](O)[C@@H](O)[C@H]2O)[C@@H](C)O)N(C)C1
active: [4] 3320 nM
inactive: [1] | [2] | [3] | [6]

CC(C)c1ccc2oc3nc(N)c(C(=O)O)cc3c(=O)c2c1
active: [1] 22.7 µM and 16.3 µM | [2] 12.8 µM and 8.06 µM
inactive: [3] | [4] | [6]

O=P(O)(O)C(O)(Cn1ccnc1)P(=O)(O)O
inactive: [1] | [2] | [3] | [5] | [4]

CN1CCC(=C2c3ccccc3CCc3sccc32)CC1
inactive: [1] | [2] | [3] | [4]

COc1cc(OC)c(C(=O)CCCN2CCCC2)c(OC)c1
inactive: [1] | [2] | [3] | [5] | [4] | [6]

O=c1oc2cc(O)ccc2s1
active: [6] 23500 nM
inactive: [1] | [2] | [3] | [4]

C[Se]CCC(N)C(=O)O (stereo not drawn)
inactive: [1] | [2] | [3] | [5] | [4]

CCOC(=O)C1=C[C@@H](OC(CC)CC)[C@H](NC(C)=O)[C@@H](N)C1
inactive: [1] | [2] | [3] | [5] | [4] | [6]

COC(=O)N[C@H](C(=O)N[C@@H](Cc1ccccc1)[C@@H](O)CN(Cc1ccc(-c2ccccn2)cc1)NC(=O)[C@@H](NC(=O)OC)C(C)(C)C)C(C)(C)C
inactive: [1] | [2] | [3] | [5] | [4]

Cc1nc(-c2ccc(OCC(C)C)c(C#N)c2)sc1C(=O)O
inactive: [1] | [2] | [3] | [5] | [4] | [6]

Cc1c(OCC(F)(F)F)ccnc1CS(=O)c1nc2ccccc2[nH]1 (stereo not drawn)
inactive: [1] | [3] | [4]
active: [2] 4.53 µM

CC[C@]1(O)C[C@H]2CN(CCc3c([nH]c4ccccc34)[C@@](C(=O)OC)(c3cc4c(cc3OC)N(C=O)[C@H]3[C@@](O)(C(=O)OC)[C@H](OC(C)=O)[C@]5(CC)C=CCN6CC[C@]43[C@@H]65)C2)C1
inactive: [1] | [2] | [3]
active: [5] 4.7 nM | [6] 372 nM

Nc1ccc(S(N)(=O)=O)cc1
inactive: [1] | [2] | [3] | [5] | [4] | [6]

CCCCc1ccc2nc(NC(=O)OC)[nH]c2c1
inactive: [1] | [2] | [6]
active: [3] 2.1 nM | [4] 26.4 nM

CC(S)C(=O)NCC(=O)O (stereo not drawn)
inactive: [1] | [2] | [3] | [4] | [6]

Oc1ccc(OCc2ccccc2)cc1
inactive: [1] | [2] | [3] | [4] | [6]

CCCCCCCCCCCCCCCCCCCCCCO
inactive: [1] | [2] | [3] | [4] | [6]

Cc1cccc(CN2CCN(C(c3ccccc3)c3ccc(Cl)cc3)CC2)c1 (stereo not drawn)
inactive: [1] | [2] | [3]
active: [5] 8330 nM | [4] 18700 nM

NS(=O)(=O)c1cc(C(=O)O)c(NCc2ccco2)cc1Cl
inactive: [1] | [2] | [3] | [5] | [4]

Nc1ccn([C@@H]2O[C@H](CO)[C@@H](O)C2O)c(=O)n1 (stereo partly drawn)
inactive: [1] | [2] | [3] | [5] | [4] | [6]

CCN(CC)C(=S)SSC(=S)N(CC)CC
active: [3] 7.4 nM | [5] 11.8 nM | [4] 6.6 nM | [6] 37.2 nM
inactive: [1] | [2]

CC(C)(S)[C@@H](N)C(=O)O
inactive: [1] inactive [at 4.49 µM] | [2] inactive [at 4.52 µM] | [3] | [4] | [6]
